The source of these data is PubChem BioAssay AID624049 (National Center for Advancing Translational Sciences (NCATS), 2012).

The structures appear in SMILES notation. The source made the active and inactive calls. Entries that show only a call come without a potency. Calls follow the shape of the dose curve; as a rule, active = well fitted inhibition curve with a large enough effect; inactive = no such curve, though single readings can be large or run the other way.

The target of this test is Dual specificity protein kinase CLK3 (Homo sapiens) (UniProt P49761). As to the kind of experiment: Reaction Biology data for inhibitors of CLK3: Probe SAR. To be noted: Reaction Biology CLK3 kinase assay, 10 uM ATP; series mostly up to 10 µM. The text has this: Alternative splicing of pre-mRNAs plays a major role in the regulation of eukaryotic gene expression. Alternative splicing is now thought to be one of the primary reasons for the complexity of higher organisms leading to an average of three protein isoforms per gene. Aberrant splicing can lead to a number of diseases and is known to play a role in rare genetic diseases such as progeria syndrome. Hutchinson-Gilford Progeria Syndrome (HGPS) is a pediatric premature aging disease caused by a spontaneous mutation in the lamin A/C (LMNA) gene due to a single point mutation in the lamin A gene effecting 1 in 4 million people. To identify both specific splicing modulators of the lamin A gene as well as general splicing modulators, a cell-based HTS assay was developed using a minigene reporter system (AIDs, 1459 & 1487). […] This AID summarizes the characterization of lead compounds in Clk3. NIH Molecular Libraries Probe Production Centers Network [MLPCN] NIH Chemical Genomics Center [NCGC] MLPCN Grant: MH084827 Assay Submitter (PI): Tom Misteli
Dual specificity protein kinase CLK3 (Homo sapiens), sequence (P49761 whole entry, looked up, canonical isoform): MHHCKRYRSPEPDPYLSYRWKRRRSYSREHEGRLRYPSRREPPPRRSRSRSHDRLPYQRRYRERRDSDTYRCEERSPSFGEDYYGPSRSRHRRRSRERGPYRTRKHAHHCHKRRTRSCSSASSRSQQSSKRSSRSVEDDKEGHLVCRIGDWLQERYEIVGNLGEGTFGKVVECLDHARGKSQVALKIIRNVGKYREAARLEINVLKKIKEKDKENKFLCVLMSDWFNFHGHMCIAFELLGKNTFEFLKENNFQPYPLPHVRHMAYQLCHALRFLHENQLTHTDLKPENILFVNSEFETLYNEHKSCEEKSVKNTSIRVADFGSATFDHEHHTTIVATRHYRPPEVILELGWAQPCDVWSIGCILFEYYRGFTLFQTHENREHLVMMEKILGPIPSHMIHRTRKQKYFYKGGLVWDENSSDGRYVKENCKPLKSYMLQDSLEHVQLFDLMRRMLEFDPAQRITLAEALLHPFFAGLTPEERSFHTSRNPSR
Compound IC50s were determined at Reaction Biology (http://www.reactionbiology.com) with ten concentration points starting at 10 uM in the assay using a 3-fold dilution series. The control compound staurosporine was also tested in the 10-dose IC50 mode with the same 3-fold serial dilution, again starting at 10 uM. All kinase reactions were performed using 10 uM ATP in the assay. 100% activity was taken from kinase reactions with DMSO alone (the vehicle used for compound stock solutions).
On to `FC(F)(F)c1cc(Br)cc(Nc2nccc(-c3ccc4c(c3)OCO4)n2)c1`, for which the Potency entry was “inactive”.

`O=[N+]([O-])c1cc(Nc2nccc(-c3ccc4c(c3)OCO4)n2)cc(C(F)(F)F)c1`: the Potency entry is “inactive”. On to `Clc1ccc(CNc2nccc(-c3ccc4c(c3)OCCO4)n2)cc1Cl`, for which the Potency entry is “inactive”. As to `Clc1ccc(Nc2nccc(-c3ccc4c(c3)OCO4)n2)cc1`, the Potency entry was “inactive”.

With `Clc1ccc(CNc2nccc(-c3ccc4cn[nH]c4c3)n2)cc1Cl`, the Potency result is “inactive”. In the case of `Brc1ccc(CNc2nccc(-c3ccc4c(c3)OCO4)n2)cc1Br`, the Potency is 3.23 µM (active). Consider `Clc1cc(Cl)cc(CNc2nccc(-c3ccc4c(c3)OCO4)n2)c1`, for which the Potency entry is “inactive”. Take `Clc1ccc(CNc2ccnc(-c3ccc4[nH]ncc4c3)n2)cc1Cl`: the Potency entry is “inactive”. Under `Cc1nc(CN(C)c2ncnc3ccc(-c4ccc5c(c4)OCO5)cc23)cs1` stands 0.403 µM (active); under `COc1cccc(-c2ccnc(NCc3ccc(Cl)cc3)n2)c1`, “inactive”.

In the case of `Clc1ccc(CNc2nccc(-c3ccc4[nH]ncc4c3)n2)cc1Cl`, the Potency was 2.93 µM (active). As to `Cc1nc(CN(C)c2ncnc3ccc(-c4ccc5[nH]ncc5c4)cc23)cs1`, the Potency is 0.792 µM (active). Consider `Brc1cc(Br)cc(CNc2nccc(-c3ccc4c(c3)OCO4)n2)c1`, for which the Potency entry is “inactive”. Under `c1cncc(CNc2ncncc2-c2ccc3c(c2)OCO3)c1` stands “inactive”. In the case of `FC(F)(F)c1cccc(Nc2nccc(-c3ccc4c(c3)OCO4)n2)c1`, the Potency result is “inactive”. As to `Clc1ccc(CNc2ccnc(-c3ccc4c(c3)OCO4)n2)cc1Cl`, the Potency entry was “inactive”.

In the case of `COc1ccc(-c2ccnc(NCc3ccc(Cl)cc3)n2)cc1`, the Potency result is “inactive”.

`Cc1nc(CNc2ncnc3ccc(-c4ccc5c(c4)OCO5)cc23)cs1`: the Potency was 1.26 µM (active).

On to `Clc1ccc(CNc2ncncc2-c2ccc3c(c2)OCO3)cc1`, for which the Potency result was “inactive”.

Turning to `c1cncc(CNc2nccc(-c3ccc4[nH]ncc4c3)n2)c1`, the Potency is 2.66 µM (active).

As to `Clc1cc(Cl)cc(CNc2ncncc2-c2ccc3c(c2)OCO3)c1`, the Potency entry was “inactive”. Take `COc1cccc(-c2ccnc(NCc3ccc(Cl)c(Cl)c3)n2)c1`: the Potency result was “inactive”. For `c1nc(NCC2CCCO2)c2cc(-c3ccc4c(c3)OCO4)ccc2n1` (stereo not drawn), the Potency was 0.836 µM (active).

For the molecule `c1cncc(CNc2ccnc(-c3ccc4[nH]ncc4c3)n2)c1`, the Potency result was “inactive”. In the case of `Cc1c(-c2ccnc(NCc3ccc(Cl)cc3)n2)sc(=O)n1C`, the Potency entry was “inactive”. On to `Clc1ccc(CNc2nccc(-c3ccc4c(c3)OCO4)n2)cc1Cl`, for which the Potency was 3.63 µM (active).

As to `c1cc(-c2ccc3c(c2)OCO3)nc(Nc2ccc3c(c2)OCO3)n1`, the Potency entry is “inactive”.

As to `COc1ccc(-c2ccnc(NCc3ccc(Cl)c(Cl)c3)n2)cc1OC`, the Potency entry is “inactive”. In the case of `COc1ccc(-c2ccnc(NCc3ccc(Cl)c(Cl)c3)n2)cc1`, the Potency entry was “inactive”. Next, `c1cncc(CNc2ccnc(-c3ccc4cn[nH]c4c3)n2)c1`: “inactive”. With `c1cncc(CNc2nccc(-c3ccc4c(c3)OCO4)n2)c1`, the Potency is 1.47 µM (active). Regarding `Cc1c(-c2ccnc(NCc3cccnc3)n2)sc(=O)n1C`, the Potency entry was “inactive”. Take `Clc1ccc(CNc2ncncc2-c2ccc3c(c2)OCO3)cc1Cl`: the Potency result is “inactive”.
